# Biological target: Glucose transporter (Leishmania mexicana) (UniProt O61059)
# Assay: ST_JUDE_LEISH: Cytotoxicity at 2uM final concentration against transgenic Leishmania Mexicana promastigotes LmGT2 that are glucose transport deficient and complemented with the L. Mexicana glucose transporter 2. Activity is measured by DNA content using SYBR green in vitro
# Format: functional
row,SMILES,inhibition
1,C#CC[C@@H](NC(N)=O)C(=O)O,0.41%
2,Cc1ccc(/C=C/C(=O)NC2CCC(N3CCC(c4ccccc4C)CC3)CC2)cc1F (stereo not given),13.7%
3,O=C(/C=C/c1ccc(Cl)c(Cl)c1)NCCCCCCN1CCCN(C(=O)Nc2cccc(Cl)c2)CC1,-2.92%
4,CCOc1ccc(/C=C/C(=O)Nc2cccc3c2CCN(C)C3)cc1,6.27%
5,O=C(O)c1ccc2c(c1)N(C(=O)CNCc1ccc(F)cc1)CC(=O)N2CCCc1ccccc1,-2.25%
6,CN1CCN(c2ccc(-c3cc(-c4ccncc4)c(-c4ccc(Cl)c(O)c4)o3)cc2)CC1,-1.14%
7,CC(C)N1CCC(N(Cc2ccc(-c3ccc(C(F)(F)F)cc3)cc2)C(=O)Cn2c(CCc3cccc(F)c3F)cc(=O)c3cn(C)nc32)CC1,13%
8,Cc1cc(Nc2ccc(Oc3ccc(Cl)cc3)cc2)nc(N)n1,2.92%
9,Cc1c[nH]c(CCNC(=O)c2cc(-c3ccc(Cl)cc3)cs2)n1,2.79%
10,O=C(Nc1cccc2ccccc12)N1CCc2cc3nccc(N4CCN5CCC[C@H]5C4)c3cc21,4.23%
11,CS(=O)(=O)c1ccc(-n2nc(C(F)(F)F)cc2-c2ccc(C=NOCC(=O)O)o2)cc1,-0.38%
12,CCc1c(CCNCCCCCCNCCc2ccc([N+](=O)[O-])cc2)ccc(OC)c1OC,12.9%
13,CCc1cc(N2CCN(c3ccccc3F)CC2)nc(SCc2ccc(C(=O)NC3CC3)o2)n1,2.15%
14,Cc1cc(NCc2ccc(F)cc2)nc2cc(O)ccc12,1.59%
15,COc1ccc(CCN(C)CCOc2ccc(NC(=O)COc3ccc4sc5ccccc5c(=O)c4c3)cc2)cc1OC,1.11%

# — ChEMBL document CHEMBL3433997, “St. Jude Leishmania screening dataset” (2016)
